# Hits are enriched below; roughly 19% of the tested compounds scored in any of these assays.
# DT40 TDP1 CPT = growth inhibition of DT40 Tdp1-/-;hTDP1 cells with camptothecin (screen for TDP1 inhibitors) | chicken DT40 Tdp1-/-;hTDP1 cells + 20 nM CPT, ATP luminescence, 48 h | Potency, µM (highest dose often 46.2 µM), inactives show at the top dose activity change, negative = growth inhibition, hits mostly inhibitors | 420,000 compounds, 12% hits; further: potency means the concentration at half of the fitted maximal effect; nearly all actives have a fitted effect of over 55% in size
#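 Chicken DT40 Tdp1-/- cells stably complemented with human TDP1 were seeded at 400 cells/well in medium containing 20 nM camptothecin, exposed to pin-transferred compounds, and grown at 37 °C for at least 48 hr. Viability was read as ATP luminescence.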
# ELG1 DNA repair = ELG1-dependent DNA repair inhibition | HEK293T ELG1-luciferase reporter, luminescence, 16 h; DNA damage induced by 5-fluorouridine | Potency, µM (highest dose often 46.1 µM), for inactives: top-dose activity change, negative = inhibition, most hits filed as inhibitors | 330,000 compounds, 2.3% hits | AID 504467; further: potency means the concentration at half of the fitted maximal effect; nearly all actives have a fitted effect of over 55% in size
#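 Quantitative HTS, concentration-response format. 2,000 cells/well co-treated with 5-fluorouridine and compound, 16 hr in 5% CO2 at 37 °C; ONE-Glo luminescence read after 30 min.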
# TDP1 cell noCPT = qHTS for Inhibitors of human tyrosyl-DNA phosphodiesterase 1 (TDP1): qHTS in cells in absence of CPT; DT40 Tdp1-/- hTDP1 cells, no CPT, ATP luminescence, 48 h; Potency, µM (highest dose often 46.2 µM), inactives show at the top dose activity change, negative = growth inhibition, usual class: inhibitors; 420,000 compounds, 15% hits; AID 686978, 2013; further: potency means the concentration at half of the fitted maximal effect; nearly all actives have a fitted effect of over 55% in size
#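 Cells were dispensed at 400 per well, compounds added by pin tool, plates incubated ≥48 hr at 37 °C, then CellTiter-Glo added for 30 min at room temperature before luminescence reading. Line: DT40 Tdp1-/- complemented with hTDP1; camptothecin omitted.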
# IL1B secr inh = blocks inflammasome-driven IL-1 beta release | THP-1 LPS/ATP IL-1B secretion, AlphaLISA, 16 h; stronger effect = lower value | activity change, % at 57.5 µM | 360,000 compounds, 4.7% hits; in the data active means activity change below about -50%; inconclusive means mostly about -30% to -49%
#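 Secreted IL-1B measured by AlphaLISA bead assay after 16 h compound exposure of THP-1 cells; compounds (final up to 57.5 uM) added 1 h before LPS (250 ng/mL) and ATP (1.25 mM) stimulation; lower signal means less secretion.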
# Giardia killer = Giardia lamblia killing | Giardia lamblia trophozoite viability | 340,000 compounds, 0.15% hits | AID 540267 | activity change, % at 7.66 µM, hits read low; in the data active means activity change below about -80%; inconclusive means between about -30% and that limit;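 further: parasites exposed to compound for two days anaerobically before the ATP read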
#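 Viability, read as ATP luminescence: trophozoites at 100 cells/well, compound added, 48 hrs anaerobic at 37 deg C, then 15-30 min room-temperature development before reading.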
# TDP1 block = blocks human tyrosyl-DNA phosphodiesterase 1 | 350,000 compounds, 0.28% hits | recombinant TDP1, AlphaScreen DNA substrate cleavage | Q9NUW8 | Potency, µM (highest dose often 130 µM), for the others: at the top dose activity change, negative = inhibition, hits mostly inhibitors; further: potency means the concentration at half of the fitted maximal effect; nearly all actives have a fitted effect of over 40% in size
# Target sequence (Q9NUW8 whole entry, looked up): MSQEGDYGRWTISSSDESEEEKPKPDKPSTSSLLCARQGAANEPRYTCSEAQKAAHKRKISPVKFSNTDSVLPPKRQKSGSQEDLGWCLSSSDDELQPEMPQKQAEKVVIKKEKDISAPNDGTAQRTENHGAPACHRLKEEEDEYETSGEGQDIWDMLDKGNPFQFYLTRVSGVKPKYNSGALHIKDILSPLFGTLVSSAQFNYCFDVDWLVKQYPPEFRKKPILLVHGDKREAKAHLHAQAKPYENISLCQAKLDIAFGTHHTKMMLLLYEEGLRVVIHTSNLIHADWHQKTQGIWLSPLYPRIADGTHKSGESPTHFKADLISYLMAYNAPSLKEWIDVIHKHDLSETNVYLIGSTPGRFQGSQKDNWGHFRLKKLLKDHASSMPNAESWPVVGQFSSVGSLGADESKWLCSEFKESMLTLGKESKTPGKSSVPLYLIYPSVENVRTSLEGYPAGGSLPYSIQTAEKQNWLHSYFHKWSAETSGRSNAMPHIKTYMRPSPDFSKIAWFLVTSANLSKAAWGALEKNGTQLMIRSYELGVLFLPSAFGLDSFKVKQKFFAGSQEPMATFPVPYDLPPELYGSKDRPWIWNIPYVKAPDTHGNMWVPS
#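 Recombinant E. coli-expressed Tdp1 (1 nM) preincubated with compound 15 min at RT, then 5'-biotin/3'-phosphotyrosine-FITC DNA substrate (15 nM) added for 5 min. AlphaScreen beads (10 ug/ml) added, 10 min RT; tyrosine-FITC cleavage read as signal loss.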
# * hit, by the source's call; ? = inconclusive; · = no result shown; [ ] = dose if it differs, or a comment. Unless noted, the call rests on the fitted dose curve; in most records, active means well fitted curve in the direction sought with a large enough effect; inconclusive means small, poorly fitted or top-dose-only effect, or another doubt; inactive means no such curve, though single readings can be large; an effect the other way counts as inactive or inconclusive. On the % scale 0 is the no-effect control and ±100 the full control effect.
SMILES,DT40 TDP1 CPT,ELG1 DNA repair,TDP1 cell noCPT,IL1B secr inh,Giardia killer,TDP1 block
Cc1cc(C)c(-c2csc(NC(=O)COC(=O)c3ccc4c(c3)OCO4)n2)c(C)c1,?,0.3%,25.9µM*,-5.0,-8.9,4.5%
CC(C)C(=O)Nc1ccc(N2CCN(C)CC2)c(F)c1,0.9%,0.0%,2.3%,26.3,-1.3,2.7%
CC/C(=N\Nc1ccccc1)c1c(O)[nH]c(=O)[nH]c1=O,-8.2%,4.11µM*,0.9%,-12.4,42.5,4.7%
c1nc[nH]n1,·,·,·,·,·,4.8%
COc1cc2c(c(OC)c1OC)-c1ccc(O)c(=O)cc1[C@@H](NC(C)=O)CC2,5.17µM*,?,6.51µM*,99.3,9.4,2.1%
C=C(C)C1Cc2c(ccc3c(=O)c4c(oc23)COc2cc(OC)c(OC)cc2-4)O1 (stereo not given),-11.6%[9.04 µM],·,-23.3%[9.04 µM],·,·,8.1%
CCC(=O)O[C@@](Cc1ccccc1)(c1ccccc1)[C@@H](C)CN(C)C,?,·,?,·,·,6.4%[56.1 µM]
CCOC(=O)C1=C(CN2CCN(c3ccc(C)cc3C)CC2)NC(=O)NC1c1ccc(OC)cc1 (stereo not given),?,·,?,·,·,8.7%
NCc1ccccc1Sc1ccccc1CO,?,·,?,·,·,4.2%
CCCCCc1cc(O)cc(O)c1,·,·,·,·,·,13.2%
CCCCCCCCN1C(=O)[C@H](CC(=O)NCCc2ccccc2OC)C[C@@]2(C(=O)OC)CCCCC=C12,?,·,?,-69.9*,·,·
COCCCn1c(N)c(C(=O)Nc2sc3c(c2C(=O)OC)CCCC3)c2nc3ccccc3nc21,?,0.2%,17.8µM*,-71.9*,6.1,-1.0%
CCOC(=O)[C@]12Cc3cc(Cl)ccc3[C@H]1N(C)C(=O)c1ccccc12,?,·,?,-62.4*,·,·
Ic1ccccc1CN[C@@H]1C2CCN(CC2)[C@@H]1C(c1ccccc1)c1ccccc1,11.6µM*,-4.2%,6.51µM*,-50.3*,-3.5,·
CC1=CC(=O)C2=C(C)C[C@H](O)[C@@H]3[C@H](OC(=O)[C@H]3C)[C@@H]12,5.7%,10.1%,16.4%,-79.2*,3.2,·
O=C(c1cccc(Cl)c1)C1CCCN(Cc2ccon2)C1 (stereo not given),?,0.58µM*,?,8.3,25.5,-2.5%
CCN(CC)C(=O)c1ccc(NC(=O)c2cc(S(=O)(=O)N3CCCCCC3)ccc2OC)cc1,-29.9%,-15.1%,?,-2.0,48.9,·
CCCC(C)C1(CC)C(=O)NC(=S)NC1=O (stereo not given),·,·,·,·,·,6.1%
Cc1ccc(NP(=O)(Nc2ccc(C)cc2)Oc2ccccc2)cc1,4.9%,-20.1%,?,-71.5*,-14.4,2.9%
COc1ccc(/C=C/C(=O)NC(=S)N2C[C@H]3C[C@H](C2)c2cccc(=O)n2C3)cc1OC,0.0%,38.4%,-0.2%,-0.3,6.4,·
Oc1cccc(Nc2ncnc3sc4c(c23)CCCC4)c1,16.4µM*,·,14.6µM*,·,·,5.4%
Cc1ccccc1N1C(=O)/C(=C/c2ccco2)C(=O)NC1=S,·,-4.3%,·,·,·,·
O=Cc1ccco1,7.5%,·,3.1%,·,·,14.9%
CCCCC/C=C\C/C=C\CCCCCCCCCC(=O)NCCc1ccc(O)c(O)c1,·,·,·,·,·,6.2%
CC(C)n1c(N2CCN(S(=O)(=O)c3cccc([N+](=O)[O-])c3)CC2)nc2ccccc21,?,23.1µM*,11.6µM*,-72.3*,-17.4,·
